This is part of a sample that, as a whole, favours compounds with a hit. Of some 79,000 tested, about 15% had one in any assay. The source made the active and inactive calls. No stated cut-off is given here; in the data, active means growth inhibition above about 70%; inactive means the rest.
What was measured:
[1] = NCI Yeast Anticancer Drug Screen. Data for the mec2-1 strain (AID 157); conditions: S. cerevisiae mec2-1 strain, active compounds read high
How it was run: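 Readout is yeast growth inhibition, normalised to vehicle-treated controls, in the mec2-1 strain exposed to compound.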

[2] = NCI Yeast Anticancer Drug Screen. Data for the rad14 strain (AID 159);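 further: 0% = growth of vehicle-treated control cultures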; conditions: S. cerevisiae rad14 strain growth inhibition, active compounds read high
How it was run: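 Growth inhibition vs vehicle controls; genetically altered yeast strain (DNA damage repair defect) treated with test compounds.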

[3] = NCI Yeast Anticancer Drug Screen. Data for the sgs1 mgt1 strain (AID 161);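 further: 0% = growth of cultures given vehicle only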; conditions: S. cerevisiae sgs1 mgt1 strain, active compounds read high
How it was run: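 This yeast growth screen uses a strain with defined DNA-repair lesions; compound-treated growth is compared with vehicle-treated growth.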

[4] = NCI Yeast Anticancer Drug Screen. Data for the CLN2oe strain (AID 163);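 further: 0% = growth of vehicle-only control cultures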; conditions: S. cerevisiae CLN2oe strain, active compounds read high
How it was run: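 Values reflect how much compound exposure reduced yeast growth, referenced to vehicle-exposed cells. Assay organism is a strain with a defined genetic change affecting cell-cycle control.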

[5] = NCI Yeast Anticancer Drug Screen. Data for the cln2 rad14 strain (AID 165);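 further: 0% = growth equal to vehicle treated cultures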; conditions: S. cerevisiae cln2 rad14 strain, active compounds read high
How it was run: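 Relative to vehicle controls, growth inhibition of compound-treated cln2 rad14 yeast was recorded.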

[6] = NCI Yeast Anticancer Drug Screen. Data for the bub3 strain (AID 167); conditions: S. cerevisiae bub3 mutant strain, active compounds read high
How it was run: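 Readout: yeast growth inhibition, expressed relative to vehicle-only wells. The test organism is a mutant strain from a panel with lesions in DNA repair or checkpoint genes.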

[7] = NCI Yeast Anticancer Drug Screen. Data for the wt2 strain (AID 169);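 further: 0% = growth of vehicle-treated yeast cultures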; conditions: S. cerevisiae wt2 strain growth inhibition, active compounds read high
How it was run: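 Values express reduction in yeast growth under compound treatment, referenced to vehicle-treated cells.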

[8] = NCI Yeast Anticancer Drug Screen. Data for the mlh1 strain (AID 171);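 further: 0% = growth of vehicle-treated control cultures of the same strain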; conditions: S. cerevisiae mlh1 strain growth inhibition, active compounds read high
How it was run: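 Steps: expose the defined-mutant yeast strain to compound; expose a parallel culture to vehicle; measure growth; express compound effect as inhibition relative to the vehicle culture.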

[9] = NCI Yeast Anticancer Drug Screen. Data for the sgs1 strain (AID 173);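 further: 0% = growth of vehicle-only control cultures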; conditions: S. cerevisiae sgs1 mutant, active compounds read high
How it was run: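 Treat defined-mutant yeast with compound; measure growth; calculate inhibition relative to vehicle-treated cells.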

[10] = NCI Yeast Anticancer Drug Screen. Data for the mlh1 rad18 strain (AID 175); conditions: S. cerevisiae mlh1 rad18 strain growth inhibition, active compounds read high
How it was run: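 Test agents were incubated with a yeast strain of defined genotype (DNA damage repair defect). Inhibition of growth was derived by comparison with vehicle-exposed cultures.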

[11] = NCI Yeast Anticancer Drug Screen. Data for the rad18 strain (AID 177); conditions: S. cerevisiae rad18 mutant growth inhibition, active compounds read high
How it was run: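 A genetically defined yeast mutant impaired in DNA damage repair was treated with test compounds, then its growth was measured against cultures receiving vehicle alone.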

[12] = NCI Yeast Anticancer Drug Screen. Data for the rad52 strain (AID 147);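 further: 0% = growth of vehicle-treated control cultures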; conditions: S. cerevisiae rad52 mutant growth inhibition, active compounds read high
How it was run: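 Screen used a yeast mutant impaired in DNA repair. After compound exposure, growth was measured. Values reflect inhibition compared with vehicle-treated cells.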

[13] = NCI Yeast Anticancer Drug Screen. Data for the wt1 strain (AID 149);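 further: 0% = growth of vehicle-treated wt1 cultures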; conditions: S. cerevisiae wt1 strain (SPY 50644) growth inhibition, active compounds read high
How it was run: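 Growth inhibition read against vehicle controls after compound exposure of the wt1 yeast strain.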

[14] = NCI Yeast Anticancer Drug Screen. Data for the rad50EPP+ strain (AID 151);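 further: 0% = growth of vehicle-treated control cultures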; conditions: S. cerevisiae rad50 mutant strain, active compounds read high
How it was run: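 Exposing the rad50EPP+ strain to each compound, growth was compared with vehicle-only cultures to give inhibition.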

[15] = NCI Yeast Anticancer Drug Screen. Data for the rad50 strain (AID 155);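 further: 0% = growth of vehicle-only cultures of the same strain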; conditions: S. cerevisiae rad50 strain growth inhibition, active compounds read high
How it was run: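 Readout: growth inhibition relative to vehicle-treated cultures. Compound exposure was carried out in a genetically defined yeast strain deficient in DNA damage repair.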

[16] = at 5.0 µM (retest, dose inferred, filed as 0.5)
[17] = at 50.0 µM (retest, dose inferred, filed as 5.0)

Measured: growth inhibition

O=C1C=CC(=O)N1c1ccc2c(c1)OCO2
active: [1]; at 100.0 µM 99% | [2]; at 3.7 µM 99% | [2]; at 11.0 µM 100% | [2]; at 33.0 µM 100% | [2]; at 100.0 µM 100% | [3]; [17] 98% | [3]; at 50.0 µM 99.2% | [4]; at 11.0 µM 100% | [4]; at 33.0 µM 100% | [4]; at 100.0 µM 99% | [5]; [17] 98% | [5]; at 50.0 µM 99% | [6]; at 3.7 µM 90% | [6]; at 11.0 µM 100% | [6]; at 33.0 µM 99% | [6]; [17] 98% | [6]; at 50.0 µM 99.2% | [6]; at 100.0 µM 99% | [7]; at 3.7 µM 99% | [7]; at 11.0 µM 100% | [7]; at 33.0 µM 100% | [7]; at 100.0 µM 100% | [8]; at 11.0 µM 100% | [8]; at 33.0 µM 100% | [8]; at 100.0 µM 99% | [9]; at 3.7 µM 85% | [9]; at 11.0 µM 100% | [9]; at 33.0 µM 100% | [9]; at 100.0 µM 100% | [10]; [17] 97% | [10]; at 50.0 µM 99.2% | [11]; at 11.0 µM 100% | [11]; at 33.0 µM 100% | [11]; at 100.0 µM 99%
inactive: [2]; at 1.2 µM 21% | [3]; [16] 8% | [4]; at 1.2 µM -9% | [4]; at 3.7 µM 40% | [5]; [16] -4% | [6]; at 1.2 µM 2% | [6]; [16] 25% | [7]; at 1.2 µM 17% | [8]; at 1.2 µM -11% | [8]; at 3.7 µM 58% | [9]; at 1.2 µM 15% | [10]; [16] -39% | [11]; at 1.2 µM -6% | [11]; at 3.7 µM 58%

O=C1C=CC(=O)N1c1ccc(I)cc1
active: [12]; at 11.0 µM 97% | [12]; at 33.0 µM 99% | [12]; at 100.0 µM 98% | [13]; at 11.0 µM 96% | [13]; at 33.0 µM 99% | [13]; at 100.0 µM 98% | [14]; at 3.7 µM 70% | [14]; at 11.0 µM 99% | [14]; at 33.0 µM 100% | [14]; at 100.0 µM 99% | [15]; at 11.0 µM 96% | [15]; at 33.0 µM 98% | [15]; at 50.0 µM 92% | [15]; at 100.0 µM 98% | [1]; at 11.0 µM 99% | [1]; at 33.0 µM 99% | [1]; at 50.0 µM 93.7% | [1]; at 100.0 µM 100% | [2]; at 11.0 µM 97% | [2]; at 33.0 µM 99% | [2]; at 100.0 µM 98% | [3]; [16] 97% | [3]; [17] 100% | [3]; at 50.0 µM 93.6% | [4]; at 11.0 µM 96% | [4]; at 33.0 µM 100% | [4]; at 100.0 µM 99% | [5]; [17] 100% | [5]; at 50.0 µM 92.1% | [6]; [16] 100% | [6]; at 11.0 µM 98% | [6]; at 33.0 µM 99% | [6]; [17] 99% | [6]; at 50.0 µM 92.4% | [6]; at 100.0 µM 98% | [7]; at 11.0 µM 81% | [7]; at 33.0 µM 100% | [7]; at 100.0 µM 99% | [8]; at 11.0 µM 98% | [8]; at 33.0 µM 100% | [8]; at 100.0 µM 99% | [9]; at 3.7 µM 76% | [9]; at 11.0 µM 100% | [9]; at 33.0 µM 100% | [9]; at 100.0 µM 100% | [10]; [17] 72% | [10]; at 50.0 µM 92.2% | [11]; at 33.0 µM 99% | [11]; at 100.0 µM 99%
inactive: [12]; at 1.2 µM 12% | [12]; at 3.7 µM 26% | [13]; at 1.2 µM -9% | [13]; at 3.7 µM 33% | [14]; at 1.2 µM 59% | [15]; at 1.2 µM 21% | [15]; at 3.7 µM 37% | [15]; [16] 26% | [15]; [17] 54% | [1]; at 1.2 µM 12% | [1]; at 3.7 µM 41% | [1]; [16] 31% | [1]; [17] 65% | [2]; at 1.2 µM 11% | [2]; at 3.7 µM 28% | [4]; at 1.2 µM 13% | [4]; at 3.7 µM 26% | [5]; [16] 56% | [6]; at 1.2 µM 5% | [6]; at 3.7 µM 15% | [7]; at 1.2 µM -2% | [7]; at 3.7 µM 16% | [8]; at 1.2 µM 13% | [8]; at 3.7 µM 40% | [9]; at 1.2 µM 29% | [10]; [16] 17% | [11]; at 1.2 µM 27% | [11]; at 3.7 µM 35% | [11]; at 11.0 µM 49%

O=C(O)c1[nH]c(=O)c2ccccc2c1Nc1ccccc1
inactive: [12]; at 1.2 µM -2% | [12]; at 3.7 µM -1% | [12]; at 11.0 µM 2% | [12]; at 33.0 µM 4% | [12]; at 100.0 µM 3% | [13]; at 1.2 µM -1% | [13]; at 3.7 µM -2% | [13]; at 11.0 µM -2% | [13]; at 33.0 µM -1% | [13]; at 100.0 µM 1% | [14]; at 1.2 µM -3% | [14]; at 3.7 µM -2% | [14]; at 11.0 µM 0% | [14]; at 33.0 µM -1% | [14]; at 100.0 µM 6% | [15]; at 1.2 µM -3% | [15]; at 3.7 µM -1% | [15]; [16] -6% | [15]; at 11.0 µM 1% | [15]; at 33.0 µM 4% | [15]; [17] -11% | [15]; at 50.0 µM -0.85% | [15]; at 100.0 µM 0% | [1]; at 1.2 µM -3% | [1]; at 3.7 µM -3% | [1]; [16] -13% | [1]; at 11.0 µM -2% | [1]; at 33.0 µM 1% | [1]; [17] -24% | [1]; at 50.0 µM -1.2% | [1]; at 100.0 µM 3% | [2]; at 1.2 µM -3% | [2]; at 3.7 µM -3% | [2]; at 11.0 µM 1% | [2]; at 33.0 µM 1% | [2]; at 100.0 µM 2% | [3]; [16] 0% | [3]; [17] 5% | [3]; at 50.0 µM 10.3% | [4]; at 1.2 µM -3% | [4]; at 3.7 µM 1% | [4]; at 11.0 µM -2% | [4]; at 33.0 µM -1% | [4]; at 100.0 µM 1% | [5]; [16] -23% | [5]; [17] 41% | [5]; at 50.0 µM -10.4% | [6]; at 1.2 µM -2% | [6]; at 3.7 µM -2% | [6]; [16] -4% | [6]; at 11.0 µM -3% | [6]; at 33.0 µM -3% | [6]; [17] -11% | [6]; at 50.0 µM -6.6% | [6]; at 100.0 µM -2% | [7]; at 1.2 µM -3% | [7]; at 3.7 µM -3% | [7]; at 11.0 µM -2% | [7]; at 33.0 µM -4% | [7]; at 100.0 µM 0% | [8]; at 1.2 µM -2% | [8]; at 3.7 µM 0% | [8]; at 11.0 µM 0% | [8]; at 33.0 µM 1% | [8]; at 100.0 µM 4% | [9]; at 1.2 µM -7% | [9]; at 3.7 µM -3% | [9]; at 11.0 µM 1% | [9]; at 33.0 µM 1% | [9]; at 100.0 µM 2% | [10]; [16] -14% | [10]; [17] -8% | [10]; at 50.0 µM 7.5% | [11]; at 1.2 µM -2% | [11]; at 3.7 µM -1% | [11]; at 11.0 µM 0% | [11]; at 33.0 µM 0% | [11]; at 100.0 µM 6%
